Drawing on ChEMBL document CHEMBL1961873, “Compounds: GSK PKIS; Assays: Nanosyn kinase panel” (2012), this text covers inhibition for eight compounds.

Experiment [1] has as its target Platelet-derived growth factor receptor beta (Homo sapiens) (UniProt P09619). To be noted: at 1 µM.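 Also: each value is a mean percent inhibition.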
For experiment [2], the target named is Tyrosine-protein kinase FRK (Homo sapiens) (UniProt P42685). To be noted: at 0.1 µM.
Experiment [3] has the same target. The note with it: at 1 µM.
Experiment [4] has as its target Protein-tyrosine kinase 2-beta (Homo sapiens) (UniProt Q14289). To be noted: at 0.1 µM.
The target is the same in experiment [5]. To be noted: at 1 µM.
Experiment [6] deals with Proto-oncogene tyrosine-protein kinase receptor Ret (Homo sapiens) (UniProt P07949). The note with it: at 0.1 µM.
Sequence of Proto-oncogene tyrosine-protein kinase receptor Ret (Homo sapiens) (P07949 whole entry): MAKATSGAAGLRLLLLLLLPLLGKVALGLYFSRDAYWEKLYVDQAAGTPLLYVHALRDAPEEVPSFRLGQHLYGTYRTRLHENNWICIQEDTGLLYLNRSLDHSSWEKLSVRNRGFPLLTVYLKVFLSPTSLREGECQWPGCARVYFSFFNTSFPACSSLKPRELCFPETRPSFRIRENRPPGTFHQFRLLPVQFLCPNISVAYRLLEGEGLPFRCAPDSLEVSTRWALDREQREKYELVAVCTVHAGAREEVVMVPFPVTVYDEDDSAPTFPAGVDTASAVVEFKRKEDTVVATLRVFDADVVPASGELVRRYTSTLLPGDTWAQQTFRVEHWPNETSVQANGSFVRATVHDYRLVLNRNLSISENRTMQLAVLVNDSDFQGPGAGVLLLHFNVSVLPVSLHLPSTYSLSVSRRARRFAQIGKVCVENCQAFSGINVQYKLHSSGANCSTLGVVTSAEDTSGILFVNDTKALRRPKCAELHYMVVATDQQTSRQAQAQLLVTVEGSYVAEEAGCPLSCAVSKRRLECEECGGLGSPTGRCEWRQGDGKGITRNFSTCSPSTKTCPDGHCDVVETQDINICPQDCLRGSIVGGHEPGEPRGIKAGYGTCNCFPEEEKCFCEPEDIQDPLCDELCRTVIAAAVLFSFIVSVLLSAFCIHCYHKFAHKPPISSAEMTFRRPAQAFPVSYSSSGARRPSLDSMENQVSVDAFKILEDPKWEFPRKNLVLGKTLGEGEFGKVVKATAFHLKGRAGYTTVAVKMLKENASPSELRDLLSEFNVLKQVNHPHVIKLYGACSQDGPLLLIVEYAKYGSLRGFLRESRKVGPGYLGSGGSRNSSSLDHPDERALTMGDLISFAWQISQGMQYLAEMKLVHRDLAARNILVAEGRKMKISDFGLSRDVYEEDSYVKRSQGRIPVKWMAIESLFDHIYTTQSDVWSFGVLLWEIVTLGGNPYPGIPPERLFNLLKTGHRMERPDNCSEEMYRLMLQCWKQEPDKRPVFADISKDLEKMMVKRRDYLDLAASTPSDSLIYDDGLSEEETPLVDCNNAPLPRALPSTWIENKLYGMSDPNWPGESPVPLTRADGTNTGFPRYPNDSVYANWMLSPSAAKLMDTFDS
Experiment [7] shares this target. To be noted: at 1 µM.
Experiment [8] has as its system Proto-oncogene tyrosine-protein kinase receptor Ret (Homo sapiens), P07949 [V804L]. To be noted: at 0.1 µM.
Experiment [9] shares this test system. To be noted: at 1 µM.
The subject of experiment [10] is Proto-oncogene tyrosine-protein kinase receptor Ret (Homo sapiens), P07949 [Y791F]. The note with it: at 0.1 µM.
Experiment [11] shares this test system. To be noted: at 1 µM.
The target of experiment [12] is Macrophage-stimulating protein receptor (Homo sapiens) (UniProt Q04912). To be noted: at 0.1 µM.
Experiment [13] has the same target. To be noted: at 1 µM.
In experiment [14] the target is Proto-oncogene tyrosine-protein kinase ROS (Homo sapiens) (UniProt P08922). To be noted: at 0.1 µM.
Sequence of Proto-oncogene tyrosine-protein kinase ROS (Homo sapiens) (P08922 whole entry): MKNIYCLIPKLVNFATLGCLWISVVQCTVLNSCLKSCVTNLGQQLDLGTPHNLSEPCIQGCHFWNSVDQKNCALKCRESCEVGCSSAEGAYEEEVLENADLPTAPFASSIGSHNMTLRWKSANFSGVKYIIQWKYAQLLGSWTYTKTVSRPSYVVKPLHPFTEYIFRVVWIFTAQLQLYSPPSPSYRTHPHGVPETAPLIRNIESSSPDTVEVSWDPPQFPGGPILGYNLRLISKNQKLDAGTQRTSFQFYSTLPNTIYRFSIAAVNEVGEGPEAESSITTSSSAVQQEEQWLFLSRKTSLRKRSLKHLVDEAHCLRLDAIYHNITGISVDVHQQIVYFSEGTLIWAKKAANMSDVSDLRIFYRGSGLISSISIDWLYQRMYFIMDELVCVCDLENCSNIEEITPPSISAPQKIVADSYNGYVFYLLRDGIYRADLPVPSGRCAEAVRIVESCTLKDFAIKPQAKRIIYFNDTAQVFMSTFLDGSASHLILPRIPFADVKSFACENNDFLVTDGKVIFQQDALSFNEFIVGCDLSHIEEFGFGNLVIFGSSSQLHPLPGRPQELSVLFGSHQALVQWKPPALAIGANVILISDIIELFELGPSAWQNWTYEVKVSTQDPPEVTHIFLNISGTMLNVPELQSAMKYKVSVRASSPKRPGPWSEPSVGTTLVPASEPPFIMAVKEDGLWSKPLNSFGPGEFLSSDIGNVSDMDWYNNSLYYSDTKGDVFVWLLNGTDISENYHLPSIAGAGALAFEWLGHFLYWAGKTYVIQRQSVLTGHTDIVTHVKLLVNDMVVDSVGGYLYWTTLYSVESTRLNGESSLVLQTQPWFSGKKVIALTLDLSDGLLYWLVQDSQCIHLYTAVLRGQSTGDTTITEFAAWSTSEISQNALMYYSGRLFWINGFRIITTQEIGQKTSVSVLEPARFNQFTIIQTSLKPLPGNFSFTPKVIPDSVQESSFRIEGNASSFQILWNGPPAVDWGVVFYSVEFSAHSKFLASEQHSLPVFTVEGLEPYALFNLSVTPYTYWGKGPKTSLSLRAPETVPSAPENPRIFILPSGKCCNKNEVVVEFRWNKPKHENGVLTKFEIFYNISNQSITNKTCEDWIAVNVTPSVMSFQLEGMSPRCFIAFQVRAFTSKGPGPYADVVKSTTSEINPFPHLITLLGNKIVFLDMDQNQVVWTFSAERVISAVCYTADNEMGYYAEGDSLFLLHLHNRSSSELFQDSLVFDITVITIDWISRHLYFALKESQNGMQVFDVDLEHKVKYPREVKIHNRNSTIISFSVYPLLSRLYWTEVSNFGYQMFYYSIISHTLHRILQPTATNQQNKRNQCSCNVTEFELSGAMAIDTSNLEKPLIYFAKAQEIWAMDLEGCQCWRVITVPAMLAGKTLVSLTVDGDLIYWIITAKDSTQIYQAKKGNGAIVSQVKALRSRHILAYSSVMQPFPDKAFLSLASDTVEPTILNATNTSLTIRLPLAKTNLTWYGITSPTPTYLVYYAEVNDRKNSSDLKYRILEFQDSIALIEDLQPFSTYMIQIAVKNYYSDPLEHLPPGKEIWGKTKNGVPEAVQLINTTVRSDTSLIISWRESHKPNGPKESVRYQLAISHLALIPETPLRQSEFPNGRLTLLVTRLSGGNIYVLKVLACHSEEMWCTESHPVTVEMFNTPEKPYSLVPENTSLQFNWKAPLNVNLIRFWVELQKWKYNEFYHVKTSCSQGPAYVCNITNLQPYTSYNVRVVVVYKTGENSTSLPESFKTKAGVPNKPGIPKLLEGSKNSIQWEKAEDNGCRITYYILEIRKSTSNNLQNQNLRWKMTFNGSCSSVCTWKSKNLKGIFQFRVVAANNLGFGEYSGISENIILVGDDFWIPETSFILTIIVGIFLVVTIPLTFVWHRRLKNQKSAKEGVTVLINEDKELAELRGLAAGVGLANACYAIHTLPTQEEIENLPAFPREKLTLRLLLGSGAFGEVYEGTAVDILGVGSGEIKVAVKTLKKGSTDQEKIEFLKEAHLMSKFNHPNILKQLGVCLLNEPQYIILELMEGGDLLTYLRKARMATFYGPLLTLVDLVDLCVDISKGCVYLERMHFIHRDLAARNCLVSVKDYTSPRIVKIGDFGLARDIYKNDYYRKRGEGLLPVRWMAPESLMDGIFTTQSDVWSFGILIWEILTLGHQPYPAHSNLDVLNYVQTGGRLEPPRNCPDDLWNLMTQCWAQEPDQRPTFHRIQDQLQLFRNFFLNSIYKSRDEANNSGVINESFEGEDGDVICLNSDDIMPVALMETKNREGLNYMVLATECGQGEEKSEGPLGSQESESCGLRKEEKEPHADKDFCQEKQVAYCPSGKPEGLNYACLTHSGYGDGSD
Experiment [15] has the same target. To be noted: at 1 µM.
The target in experiment [16] is Proto-oncogene tyrosine-protein kinase Src (Homo sapiens) (UniProt P12931). The note with it: at 0.1 µM.
Experiment [17] shares this target. The note with it: at 1 µM.
Experiment [18] addresses Tyrosine-protein kinase Srms (Homo sapiens) (UniProt Q9H3Y6). The note with it: at 0.1 µM.
The target is the same in experiment [19]. To be noted: at 1 µM.
Experiment [20] concerns the target Tyrosine-protein kinase SYK (Homo sapiens) (UniProt P43405). The note with it: at 0.1 µM.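 Also: reported percentages are mean inhibition values for SYK.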

Sequence of Tyrosine-protein kinase Srms (Homo sapiens) (Q9H3Y6 whole entry): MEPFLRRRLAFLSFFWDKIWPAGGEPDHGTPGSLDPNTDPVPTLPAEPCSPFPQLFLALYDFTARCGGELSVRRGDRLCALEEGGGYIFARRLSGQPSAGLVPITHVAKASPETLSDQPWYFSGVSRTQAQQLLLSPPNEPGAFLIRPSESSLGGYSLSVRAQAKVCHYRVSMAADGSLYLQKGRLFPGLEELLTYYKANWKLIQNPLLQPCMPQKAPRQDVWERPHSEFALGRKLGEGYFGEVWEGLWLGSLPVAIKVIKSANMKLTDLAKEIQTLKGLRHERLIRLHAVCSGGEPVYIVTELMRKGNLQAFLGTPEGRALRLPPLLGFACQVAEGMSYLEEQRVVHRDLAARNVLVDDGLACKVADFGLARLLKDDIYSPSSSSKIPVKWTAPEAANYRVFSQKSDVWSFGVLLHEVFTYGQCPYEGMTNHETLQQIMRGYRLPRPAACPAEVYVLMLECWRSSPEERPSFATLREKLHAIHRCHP
Sequence of Platelet-derived growth factor receptor beta (Homo sapiens) (P09619 whole entry): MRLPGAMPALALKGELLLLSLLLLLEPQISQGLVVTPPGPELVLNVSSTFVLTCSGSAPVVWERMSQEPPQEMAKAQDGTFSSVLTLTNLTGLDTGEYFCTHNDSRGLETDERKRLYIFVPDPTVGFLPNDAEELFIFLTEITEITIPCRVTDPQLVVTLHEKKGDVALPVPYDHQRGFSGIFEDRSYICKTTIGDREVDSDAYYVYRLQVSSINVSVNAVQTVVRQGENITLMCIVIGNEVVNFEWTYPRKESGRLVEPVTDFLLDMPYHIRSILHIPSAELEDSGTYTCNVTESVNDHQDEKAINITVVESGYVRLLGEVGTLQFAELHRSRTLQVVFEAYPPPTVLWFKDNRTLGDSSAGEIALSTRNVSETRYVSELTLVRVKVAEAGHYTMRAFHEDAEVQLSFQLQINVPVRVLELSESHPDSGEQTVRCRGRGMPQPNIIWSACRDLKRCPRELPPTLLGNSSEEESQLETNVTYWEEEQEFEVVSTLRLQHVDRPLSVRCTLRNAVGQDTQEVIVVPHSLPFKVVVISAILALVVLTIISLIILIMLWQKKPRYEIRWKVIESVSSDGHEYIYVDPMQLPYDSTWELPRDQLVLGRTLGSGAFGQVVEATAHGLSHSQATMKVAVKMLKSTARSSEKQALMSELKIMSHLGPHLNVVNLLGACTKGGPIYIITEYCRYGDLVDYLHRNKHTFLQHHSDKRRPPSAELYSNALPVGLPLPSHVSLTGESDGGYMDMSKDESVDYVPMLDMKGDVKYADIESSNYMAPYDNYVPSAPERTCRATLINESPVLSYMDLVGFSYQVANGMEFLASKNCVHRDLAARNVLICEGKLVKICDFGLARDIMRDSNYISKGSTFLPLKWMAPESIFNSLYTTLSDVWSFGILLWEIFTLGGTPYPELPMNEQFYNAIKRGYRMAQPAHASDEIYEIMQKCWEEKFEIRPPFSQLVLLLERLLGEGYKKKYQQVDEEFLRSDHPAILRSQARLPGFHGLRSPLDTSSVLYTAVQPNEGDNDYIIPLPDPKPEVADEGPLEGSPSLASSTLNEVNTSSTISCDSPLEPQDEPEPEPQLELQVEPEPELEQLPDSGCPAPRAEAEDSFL
Sequence of Proto-oncogene tyrosine-protein kinase receptor Ret (Homo sapiens), P07949 [Y791F] (P07949 whole entry Y791F): as the sequence (P07949 whole entry) above, with Y791F counted along it
Sequence of Proto-oncogene tyrosine-protein kinase receptor Ret (Homo sapiens), P07949 [V804L] (P07949 whole entry V804L): as the sequence (P07949 whole entry) above, with V804L counted along it

Take `COc1cccc(-c2c[nH]c3c(N/N=C/c4ccncc4)ncnc23)c1`: the inhibition (commonly the relative decrease from the control value, in per cent) amounted to 81.1% in [1]; 1.61% in experiment [2]; 3.28% in experiment [3]; 2.76% in experiment [4]; 9.78% in [5]; 10.7% in [6]. Further, the inhibition is 37.9% in experiment [7]; 7.65% in experiment [8]; 30.7% in experiment [9]; 10.2% in experiment [10]; 39.7% in experiment [11]; 9.37% in experiment [12]. Also, the inhibition was 42.4% in [13]; 4.61% in experiment [14]; 14.4% in [15]; 29.8% in experiment [16]; 77.3% in [17]; 1.92% in experiment [18]. The inhibition in [19] is 11.8%; in experiment [20], -4.09%.
For `COc1ccc(CNC(=O)c2ccc(-c3cc(-c4nnc(C)o4)ccc3C)cc2)cc1`, the inhibition is 13% in experiment [1]; 0.66% in experiment [2]; 1.5% in experiment [3]; -0.09% in experiment [4]; 5.83% in experiment [5]; 7.22% in experiment [6]. For the same compound, the inhibition is 7.69% in experiment [7]; 14% in [8]; 15.8% in experiment [9]; 6.44% in [10]; 19.9% in [11]; 10.5% in experiment [12]. Moreover, the inhibition in [13] was determined as 3.7%; in [14] it was 6.1%; in experiment [15], 5.4%; in [16], 1.18%; in [17], 2.9%; in experiment [18], 3.8%. Besides, the inhibition turned out to be 8.13% in experiment [19] and 2.81% in experiment [20].
Regarding `FC(F)(F)c1cccc(-c2nn3ncccc3c2-c2ccnc(Nc3ccc4c(c3)OCCO4)n2)c1`, the inhibition was 14.4% in experiment [1]; 0.89% in [2]; 5.26% in experiment [3]; -0.64% in experiment [4]; 13.1% in experiment [5]; 7.52% in experiment [6]. Further, the inhibition in experiment [7] was found to be 31.8%; in [8] it was 4.11%; in experiment [9], 2.86%; in experiment [10], 7.75%; in experiment [11], 22.1%; in [12], 5.16%. Moreover, the inhibition in [13] is 4.5%; in [14], 1.05%; in [15] it was 4.18%; in experiment [16], 12.8%; in experiment [17], 47.9%; in experiment [18], 0.82%. For the same compound, the results for the inhibition in [19] and in [20] were 2.59% and 0.9%, respectively.
In the case of `Nc1nc(-c2ccc(F)cc2)c(-c2ccc3ncccc3n2)s1`, the inhibition in experiment [1] is 42.9%; in experiment [2] it was 2.59%; in experiment [3], 2.66%; in experiment [4] it was 10%; in experiment [5] it was 14.3%; in experiment [6], 8.56%. Also, the inhibition in [7] was 14.8%; in [8], 4.68%; in [9] it was 7.83%; in experiment [10] it was 7.45%; in [11] it was 14%; in experiment [12] it was -8.7%. In addition, the inhibition in experiment [13] was 7.82%; in experiment [14], 4.44%; in experiment [15], 15.8%; in [16], -1.89%; in experiment [17], 14.2%; in [18] it was 0.67%. Besides, the inhibition in experiment [19] is 3.74%; in experiment [20], -1.32%.
`CC(C)COC(=O)c1ccc2c(c1)/C(=C/Nc1ccc(S(N)(=O)=O)cc1)C(=O)N2`: the inhibition is 86% in experiment [1]; -0.58% in experiment [2]; 1.92% in experiment [3]; 2.4% in experiment [4]; 16.5% in experiment [5]; 34% in [6]. The inhibition in experiment [7] is 78%; in experiment [8] it was 54.5%; in [9], 82.4%; in [10], 25.2%; in experiment [11], 69.9%; in experiment [12], -0.4%. The inhibition in experiment [13] is 16.7%; in [14], 1.71%; in [15], 15.3%; in [16], 2.28%; in experiment [17], 39.5%; in experiment [18] it was 5.32%. Besides, the inhibition in experiment [19] came to 3.32%; in [20], 4.14%.
Regarding `CS(=O)(=O)CCNCc1coc(-c2ccc3ncnc(Nc4ccc(OCc5ccccc5)cc4)c3c2)c1`, the inhibition amounted to 5.87% in experiment [1]; 1.08% in [2]; 0.27% in experiment [3]; 3.8% in experiment [4]; 3.38% in experiment [5]; 3.04% in experiment [6]. Also, the inhibition was 8.54% in experiment [7]; 3.88% in [8]; 5.06% in experiment [9]; 6.2% in experiment [10]; 8.25% in experiment [11]; -5.7% in [12]. The inhibition in experiment [13] amounted to 2.31%; in experiment [14] it was 4.75%; in experiment [15], 4.27%; in experiment [16], 8.85%; in experiment [17], 10.9%; in [18], 3.44%. Besides, the inhibition in experiment [19] was found to be 3.19%; in [20] it was 2.29%.
With `CNC(=O)c1cc(-c2ccc(F)cc2)cc(-c2ccc(S(=O)(=O)N3CCCC3)cc2)c1N`, the inhibition is 6.26% in experiment [1]; 2.42% in [2]; 2.21% in experiment [3]; 2.65% in [4]; 7.64% in experiment [5]; 2.88% in experiment [6]. The inhibition was 2.96% in [7]; 2.49% in [8]; 5.41% in experiment [9]; 3.21% in [10]; 2.82% in experiment [11]; 1.89% in experiment [12]. Besides, the inhibition in experiment [13] was determined as 4.58%; in experiment [14], 4.64%; in experiment [15], 6.55%; in experiment [16], 5.46%; in experiment [17] it was 6.17%; in [18] it was 2.11%. Besides, the inhibition in experiment [19] is -2.91%; in experiment [20], -0.29%.
Turning to `Fc1cccc(COc2ccc(Nc3ncnc4sc(-c5ccco5)cc34)cc2Cl)c1`, the inhibition in experiment [1] was found to be 15%; in experiment [2], 4.23%; in experiment [3], 3.25%; in experiment [4], 6.41%; in experiment [5], 5.02%; in experiment [6] it was 3.58%. In addition, the inhibition in experiment [7] was 5.02%; in experiment [8], 5.96%; in experiment [9], 11.1%; in experiment [10], 8.01%; in experiment [11], 6.83%; in experiment [12], -0.84%. The inhibition was 3.24% in [13]; 1.53% in [14]; 8.29% in experiment [15]; 7.3% in [16]; 6.58% in experiment [17]; -3.52% in [18]. Besides, the inhibition in experiment [19] was -1.36%; in experiment [20], -3.2%.
